From PubChem BioAssay (Tox21)
Several values for one entry are separate records, joined by “and”; a condition that tells them apart may be missing. Equal entries are not always repeated. A number with no mark means an inactive call. Records with an inconclusive call do not appear. A call without a number means that no potency is given here. Activity calls are given as the source filed them. The call rests on the fitted dose curve; in most records, active means well fitted curve in the direction sought with a large enough effect in the repeat runs; inconclusive means weak or mixed curves; inactive means no such curve, though single readings can be large; an effect the other way counts as inactive or inconclusive.

Legend:
[1] = Human pregnane X receptor (PXR) small molecule agonists, qHTS cell viability counter screen (AID 1346977); further: nearly all actives have a fitted effect of over 50% in size; further: potency means the concentration at half of the fitted maximal effect
How it was run: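 Viability counter screen: CellTiter-Fluor signal in PXR-Luc HepG2 cells, 24hr compound exposure, 37C, 5% CO2.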

[2] = Caspase-3/7 induction in CHO-K1 cells by small molecules, qHTS cell viability counter screen (AID 1346979); further: nearly all actives have a fitted effect of over 35% in size; further: potency means the concentration at half of the fitted maximal effect
How it was run: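 Viability readout by fluorescence (CellTiter-Fluor) on wild-type CHO-K1 cells exposed for 16hr at 37C and 5% CO2 to compounds delivered in DMSO; reagent incubated 1hr before reading.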

[3] = Caspase-3/7 induction in HepG2 cells by small molecules, qHTS cell viability counter screen (AID 1346981); further: nearly all actives have a fitted effect of over 30% in size; further: potency means the concentration at half of the fitted maximal effect
How it was run: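 After a 5-hr attachment period at 37 C and 5% CO2, wild-type HepG2 cells received compounds in DMSO. Sixteen hours later CellTiter-Fluor was dispensed and the fluorescent signal quantified after a further hour.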

[4] = target: Nuclear receptor subfamily 1 group I member 2 (Homo sapiens) (UniProt O75469); experiment: Human pregnane X receptor (PXR) small molecule agonists, qHTS assay (AID 1346982); further: nearly all actives have a fitted effect of over 35% in size; further: potency means the concentration at half of the fitted maximal effect
Chain of Nuclear receptor subfamily 1 group I member 2 (Homo sapiens) (O75469 whole entry, looked up): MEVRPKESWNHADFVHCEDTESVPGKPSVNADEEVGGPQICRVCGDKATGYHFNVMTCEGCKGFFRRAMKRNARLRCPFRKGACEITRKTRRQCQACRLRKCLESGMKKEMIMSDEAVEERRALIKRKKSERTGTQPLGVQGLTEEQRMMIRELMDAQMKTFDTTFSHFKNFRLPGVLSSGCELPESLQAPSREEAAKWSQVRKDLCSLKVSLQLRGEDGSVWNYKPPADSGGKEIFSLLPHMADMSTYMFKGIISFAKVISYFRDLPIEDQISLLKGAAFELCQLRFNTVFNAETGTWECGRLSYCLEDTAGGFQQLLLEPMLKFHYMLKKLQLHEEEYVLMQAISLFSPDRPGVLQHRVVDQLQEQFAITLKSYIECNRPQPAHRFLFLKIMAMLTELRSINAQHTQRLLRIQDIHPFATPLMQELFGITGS
How it was run: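 Tox21 qHTS; PXR-Luc HepG2; compounds pinned from DMSO; 24 hr, 37 C; ONE-Glo luciferase detection, 30 min room temperature.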

[5] = target: Nuclear receptor subfamily 1 group I member 2 (Rattus norvegicus) (UniProt Q9R1A7); experiment: Rat pregnane X receptor (rPXR) activation by small molecules, qHTS assay (AID 1346983); details: rPXR luciferase reporter cells, One-Glo luminescence, 24 h; max activation: hits give high values; further: nearly all actives have a fitted effect of over 20% in size
Chain of Nuclear receptor subfamily 1 group I member 2 (Rattus norvegicus) (Q9R1A7 whole entry, looked up): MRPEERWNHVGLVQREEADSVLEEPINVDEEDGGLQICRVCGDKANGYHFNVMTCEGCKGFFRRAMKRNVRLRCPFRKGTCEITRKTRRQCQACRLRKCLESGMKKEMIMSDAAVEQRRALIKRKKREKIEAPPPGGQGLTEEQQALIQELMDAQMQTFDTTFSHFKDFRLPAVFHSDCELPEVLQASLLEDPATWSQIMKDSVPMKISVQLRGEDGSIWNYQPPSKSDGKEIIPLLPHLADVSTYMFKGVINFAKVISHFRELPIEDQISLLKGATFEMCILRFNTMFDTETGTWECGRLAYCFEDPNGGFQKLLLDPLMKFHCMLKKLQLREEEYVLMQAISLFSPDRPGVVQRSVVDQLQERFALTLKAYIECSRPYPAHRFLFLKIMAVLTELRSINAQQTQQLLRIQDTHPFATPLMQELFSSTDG
How it was run: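 Cell-based rPXR luciferase reporter assay, 2,000 cells per well, rested 5hr at 37 C before compound addition in DMSO, then 24 hr at 37 C. One-Glo reagent was added and luminescence read after 30 min at room temperature.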

[6] = target: Nuclear receptor subfamily 1 group I member 2 (Homo sapiens) (UniProt O75469); experiment: CYP3A4 induction through human pregnane X receptor (PXR) by small molecules, qHTS assay (AID 1346984); further: nearly all actives have a fitted effect of over 40% in size; further: potency means the concentration at half of the fitted maximal effect
How it was run: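 Cells (DPX-2; HepG2 with PXR element plus CYP3A4-promoter luciferase) settled 5hr, then were treated 24hr at 37C. A 3hr, 3uM-final Luciferin-IPA step preceded luminescence measurement with One-Glo.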

[7] = target: Nuclear receptor subfamily 1 group I member 2 (Homo sapiens) (UniProt O75469); experiment: Human pregnane X receptor (PXR) activation by small molecules, qHTS assay (AID 1346985); further: nearly all actives have a fitted effect of over 40% in size; further: potency means the concentration at half of the fitted maximal effect
How it was run: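 DPX-2 cells (HepG2 co-transfected with a PXR response element and a CYP3A4-promoter luciferase construct) were seeded at 2,000 per well, rested 5 hr at 37C, then exposed to DMSO-dissolved compounds for 24 hr. Activation was read as luciferase luminescence.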

[8] = target: Cytochrome P450 2D6 (Homo sapiens) (UniProt P10635); experiment: Cytochrome P450 Family 2 Subfamily D Member 6 (CYP2D6) small molecule antagonists: luciferase reporter qHTS assay (AID 1671196); further: nearly all actives have a fitted effect of over 50% in size; further: potency means the concentration at half of the fitted maximal effect
Chain of Cytochrome P450 2D6 (Homo sapiens) (P10635 whole entry, looked up): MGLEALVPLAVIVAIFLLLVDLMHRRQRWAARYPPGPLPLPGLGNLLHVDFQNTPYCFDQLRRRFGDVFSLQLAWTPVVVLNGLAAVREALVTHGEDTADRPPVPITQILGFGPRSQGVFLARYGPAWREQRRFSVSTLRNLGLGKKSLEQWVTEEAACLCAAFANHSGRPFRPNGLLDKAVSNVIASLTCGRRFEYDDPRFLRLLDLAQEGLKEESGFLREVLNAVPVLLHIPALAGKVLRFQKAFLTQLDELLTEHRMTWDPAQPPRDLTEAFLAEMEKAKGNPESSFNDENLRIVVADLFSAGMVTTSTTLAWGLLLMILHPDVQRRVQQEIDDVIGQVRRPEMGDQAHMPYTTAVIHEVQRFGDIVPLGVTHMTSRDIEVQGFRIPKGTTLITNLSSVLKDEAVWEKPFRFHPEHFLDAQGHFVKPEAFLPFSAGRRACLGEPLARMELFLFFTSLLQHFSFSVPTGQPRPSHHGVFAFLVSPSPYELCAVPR
How it was run: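 Room-temperature luminescent CYP2D6 activity assay: compound preincubated 10 min with enzyme–substrate mix, NADPH-initiated reaction 1 h, detection reagent 20 min before reading.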

[9] = Caspase-3/7 induction in CHO-K1 cells by small molecules, qHTS assay (AID 1346980); further: nearly all actives have a fitted effect of over 15% in size; further: potency means the concentration at half of the fitted maximal effect
How it was run: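 Wild-type cells were seeded at 1,500 per well and settled 5 hr at 37 C, 5% CO2, then exposed to DMSO-dissolved compounds for 17 hr. Caspase-Glo 3/7 reagent was added, and luminescence was read after 30min at room temperature.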

[10] = Caspase-3/7 induction in HepG2 cells by small molecules, qHTS assay (AID 1346978); further: nearly all actives have a fitted effect of over 15% in size; further: potency means the concentration at half of the fitted maximal effect
How it was run: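 Wild-type HepG2 cells (2,000/well) were settled 5 h at 37 C, 5% CO2, then exposed to compounds in DMSO for 17 h. Caspase-3/7 activity was read by luminescence 30 min after adding Caspase-Glo 3/7 reagent at room temperature.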

SMILES | Potency [1] | Potency [2] | Potency [3] | Potency [4] | max activation [5] [%] | Potency [6] | Potency [7] | Potency [8] | Potency [9] | Potency [10]
NC(=O)NS(=O)(=O)c1ccc(N)cc1 | inactive | inactive | inactive | inactive | -4.58 | inactive | inactive | inactive | – | –
Clc1ccc2cc3ccccc3cc2c1 | inactive | inactive | inactive | – | – | – | – | inactive | inactive | –
CN1CCN(CCC(=O)N2c3ccccc3Sc3ccc(C(F)(F)F)cc32)CC1 | 26.6 µM (active) | 23.7 µM (active) | 29.8 µM (active) | inactive | – | 14.1 µM (active) | 15.8 µM (active) | 0.155 µM (active) | – | –
CCCCCCCCCCC=O | inactive | inactive | inactive | inactive | – | – | – | inactive | – | –
CC(C)(C)c1ccc(C(=O)O)cc1 | inactive | inactive | inactive | – | – | – | – | inactive | inactive | –
CCCCCCCC(=O)[O-].CCCCCCCC(=O)[O-].[Zn+2] | inactive | inactive | inactive | inactive | – | – | – | inactive | – | –
O=S1(=O)CC(Cl)(Cl)C(Cl)(Cl)C1 | 2.73 µM (active) | 0.686 µM (active) | 17.2 µM (active) | 0.545 µM (active) | – | – | – | inactive | 0.486 µM (active) | –
O=c1cccccc1O | inactive | 7.84 µM (active) | inactive | 69.9 µM (active) | – | – | – | inactive | inactive | –
CCCCCCCCCCCC[N+](C)(C)CCCCCCCCCCCC | 27.3 µM (active) | 17.2 µM (active) | 27.3 µM (active) | inactive | – | – | – | 20 µM (active) | – | –
NNc1nc(-c2ccc([N+](=O)[O-])cc2)cs1 | 27.3 µM (active) | 27.3 µM (active) | 30.6 µM (active) | – | – | – | – | 14.2 µM (active) | inactive | –
C=C(C)C(=O)OCC[N+](C)(C)C | inactive | 68.3 µM (active) | inactive | inactive | – | – | – | inactive | inactive | –
C1CCCC1 | inactive | inactive | inactive | inactive | – | – | – | 34.8 µM (active) | inactive | –
COc1cc(-c2nc(NC(=O)c3cc4cc(C)cc(C)c4n3CC(=O)O)sc2CCC2CCCCC2)c(OC)cc1Cl | 31.5 µM (active) | 19.9 µM (active) | – | 28.1 µM (active) | – | – | – | inactive | 56 µM (active) | –
Oc1cc2ccccc2c2ccccc12 | 13.7 µM (active) | 15.4 µM (active) | 13.7 µM (active) | inactive | – | – | – | 2.24 µM (active) | inactive | –
O=[N+]([O-])c1cc([N+](=O)[O-])c2ccc(S(=O)(=O)O)cc2c1O | 27.1 µM (active) | 21.6 µM (active) | 24.2 µM (active) | – | – | – | – | – | – | –
O=C(Oc1cccc2cccnc12)c1ccccc1 | 3.35 µM (active) | 7.5 µM (active) | – | – | – | inactive | inactive | inactive | inactive | –
Nc1c(Cl)cc(Cl)cc1Cl | inactive | inactive | inactive | inactive | – | – | – | inactive | inactive | –
O=c1[nH]sc2ccccc12 | 27.3 µM (active) | 19.3 µM (active) | – | 8.63 µM (active) | – | – | – | inactive | inactive | –
CCN(CC)CCCC(C)Nc1c2ccc(Cl)cc2nc2ccc(OC)cc12 (stereo not given) | – | – | – | 5.96 µM (active) | – | inactive | inactive | – | – | 29.8 µM (active)
CCOc1ccc2nc3cc(N)ccc3c(N)c2c1 | – | – | – | inactive | 1.69 | inactive | inactive | 15.5 µM (active) | inactive | inactive
CCCCC(CC)COP(=O)(O)OCC(CC)CCCC (stereo not given) | – | – | inactive | 61.3 µM (active) and 54.5 µM (active) | – | – | – | 50.2 µM (active) | inactive | inactive
CC(C)n1nc(-c2cc3cc(O)ccc3[nH]2)c2c(N)ncnc21 | – | 1.06 µM (active) | – | 3.76 µM (active) | – | – | – | 30.9 µM (active) | – | 29.8 µM (active)
CCCC(=O)OC[C@@H](OC(=O)CCC)[C@@H](OC(=O)CCC)[C@H](Cn1c2nc(=O)[nH]c(=O)c-2nc2cc(C)c(C)cc21)OC(=O)CCC | – | – | – | – | – | inactive | inactive | 8.71 µM (active) | inactive | inactive
